# Measurements: article PMC7862700, “An all-to-all approach to the identification of sequence-specific readers for epigenetic DNA modifications on cytosine”
# Key:
# Assay in all cases: DAPPL (digital affinity profiling via proximity ligation, sequencing); 10 mM Tris-HCl pH 7.5, 50 mM NaCl, 1 mM DTT, 4% glycerol, room temperature, 30 min; GST-TFs on glutathione beads, 16-mer random dsDNA library, 0.1% formaldehyde crosslink after washing; high values mean tight binding
# FLI1 = biological target: T1, FLI1 (Homo sapiens, UniProt Q01543 1-452); details: protein: recombinant; tags: N-terminal GST; dsDNA, one strand shown
# T1 sequence: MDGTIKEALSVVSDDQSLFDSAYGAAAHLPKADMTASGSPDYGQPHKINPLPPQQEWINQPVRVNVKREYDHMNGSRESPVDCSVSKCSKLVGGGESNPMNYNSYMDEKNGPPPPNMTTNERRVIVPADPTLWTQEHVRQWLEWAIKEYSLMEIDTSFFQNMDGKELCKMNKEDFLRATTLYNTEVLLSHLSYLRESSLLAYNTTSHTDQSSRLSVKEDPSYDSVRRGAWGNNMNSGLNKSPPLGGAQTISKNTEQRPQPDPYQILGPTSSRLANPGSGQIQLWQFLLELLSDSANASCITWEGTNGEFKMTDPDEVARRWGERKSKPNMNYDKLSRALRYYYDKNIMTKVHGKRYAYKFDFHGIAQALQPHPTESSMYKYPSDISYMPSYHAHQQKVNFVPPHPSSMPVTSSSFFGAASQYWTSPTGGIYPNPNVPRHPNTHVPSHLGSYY
# Outline: (§1)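 A tag-only sample was pooled with DNA-barcoded human transcription factors that had been expressed in yeast as GST fusions and captured on glutathione beads. The pools were incubated for 30 min at room temperature with 200 nmole of a random double-stranded 16-mer DNA library in Tris/NaCl/DTT/glycerol buffer, then washed, crosslinked with 0.1% formaldehyde, proximity-ligated (BsaI/T4 ligase, 1 h, 37 °C), PCR-amplified and sequenced on an Illumina NextSeq500. Binding signal is each hexamer's read frequency for a factor divided by its frequency for the tag-only sample.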
# ELK1 = biological target: T2, ELK1 (Homo sapiens, UniProt P19419 1-428); details: protein: recombinant; tags: N-terminal GST; dsDNA, one strand shown
# T2 sequence: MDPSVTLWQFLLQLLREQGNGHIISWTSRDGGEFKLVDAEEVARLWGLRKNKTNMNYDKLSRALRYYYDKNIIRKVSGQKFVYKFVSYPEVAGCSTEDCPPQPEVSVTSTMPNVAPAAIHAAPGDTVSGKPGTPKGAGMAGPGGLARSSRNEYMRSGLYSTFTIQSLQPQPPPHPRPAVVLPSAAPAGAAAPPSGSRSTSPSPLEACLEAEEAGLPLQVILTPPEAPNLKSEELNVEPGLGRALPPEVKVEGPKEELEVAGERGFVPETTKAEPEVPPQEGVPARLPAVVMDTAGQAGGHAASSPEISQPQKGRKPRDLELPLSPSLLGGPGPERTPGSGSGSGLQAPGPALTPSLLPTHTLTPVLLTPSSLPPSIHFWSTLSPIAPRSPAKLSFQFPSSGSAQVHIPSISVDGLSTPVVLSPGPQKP
# Outline: as §1
# GABPA = biological target: T3, GABPA (Homo sapiens, UniProt Q06546 1-454); details: protein: recombinant; tags: N-terminal GST; dsDNA, one strand shown
# T3 sequence: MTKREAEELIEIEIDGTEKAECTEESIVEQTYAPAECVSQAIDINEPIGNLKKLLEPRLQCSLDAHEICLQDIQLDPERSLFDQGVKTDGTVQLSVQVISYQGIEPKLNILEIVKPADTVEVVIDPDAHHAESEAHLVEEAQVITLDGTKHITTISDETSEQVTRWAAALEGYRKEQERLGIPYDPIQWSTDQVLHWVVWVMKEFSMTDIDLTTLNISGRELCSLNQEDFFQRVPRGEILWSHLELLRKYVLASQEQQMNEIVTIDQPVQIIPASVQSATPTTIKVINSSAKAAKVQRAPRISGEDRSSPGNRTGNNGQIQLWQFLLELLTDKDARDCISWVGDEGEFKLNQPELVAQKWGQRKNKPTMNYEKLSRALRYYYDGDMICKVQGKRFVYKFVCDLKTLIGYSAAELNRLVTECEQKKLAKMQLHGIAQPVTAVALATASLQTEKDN
# Outline: as §1
# ERG = biological target: T4, ERG (Homo sapiens, UniProt P11308 1-479); details: protein: recombinant; tags: N-terminal GST; dsDNA, one strand shown
# T4 sequence: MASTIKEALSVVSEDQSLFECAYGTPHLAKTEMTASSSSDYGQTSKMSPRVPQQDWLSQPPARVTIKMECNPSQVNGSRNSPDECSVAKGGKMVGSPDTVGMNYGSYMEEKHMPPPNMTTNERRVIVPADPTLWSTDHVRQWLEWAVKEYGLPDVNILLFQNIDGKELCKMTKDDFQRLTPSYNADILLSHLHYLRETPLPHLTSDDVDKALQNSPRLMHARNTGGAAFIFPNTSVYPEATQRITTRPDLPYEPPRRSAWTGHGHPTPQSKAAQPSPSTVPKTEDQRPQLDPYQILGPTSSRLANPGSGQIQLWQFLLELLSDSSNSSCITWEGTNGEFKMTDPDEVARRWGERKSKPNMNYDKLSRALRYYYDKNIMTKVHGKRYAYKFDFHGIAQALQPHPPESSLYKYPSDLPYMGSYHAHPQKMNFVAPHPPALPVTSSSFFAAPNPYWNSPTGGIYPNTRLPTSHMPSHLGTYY
# Outline: as §1
# ELF1 = ELF1 (Homo sapiens, UniProt P32519 1-619); details: protein: recombinant; tags: N-terminal GST; dsDNA, one strand shown
# Outline: as §1
# EHF = biological target: T5, EHF (Homo sapiens, UniProt Q9NZC4 1-300); details: protein: recombinant; tags: N-terminal GST; dsDNA, one strand shown
# T5 sequence: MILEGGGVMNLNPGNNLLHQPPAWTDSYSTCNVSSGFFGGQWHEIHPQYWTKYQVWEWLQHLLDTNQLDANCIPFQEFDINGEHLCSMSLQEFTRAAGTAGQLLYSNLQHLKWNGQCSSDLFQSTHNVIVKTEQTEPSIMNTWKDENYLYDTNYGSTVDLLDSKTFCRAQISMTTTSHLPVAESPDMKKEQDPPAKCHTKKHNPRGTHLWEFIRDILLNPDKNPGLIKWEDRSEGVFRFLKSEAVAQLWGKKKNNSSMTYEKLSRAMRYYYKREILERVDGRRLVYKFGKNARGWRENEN
# Outline: as §1
# SPI1 = SPI1 (Homo sapiens, UniProt P17947 1-270); details: protein: recombinant; tags: N-terminal GST; dsDNA, one strand shown
# Outline: as §1
# SPIB = SPIB (Homo sapiens, UniProt Q01892 1-262); details: protein: recombinant; tags: N-terminal GST; dsDNA, one strand shown
# Outline: as §1
# ELK3 = biological target: T6, ELK3 (Homo sapiens, UniProt P41970 1-407); details: protein: recombinant; tags: N-terminal GST; dsDNA, one strand shown
# T6 sequence: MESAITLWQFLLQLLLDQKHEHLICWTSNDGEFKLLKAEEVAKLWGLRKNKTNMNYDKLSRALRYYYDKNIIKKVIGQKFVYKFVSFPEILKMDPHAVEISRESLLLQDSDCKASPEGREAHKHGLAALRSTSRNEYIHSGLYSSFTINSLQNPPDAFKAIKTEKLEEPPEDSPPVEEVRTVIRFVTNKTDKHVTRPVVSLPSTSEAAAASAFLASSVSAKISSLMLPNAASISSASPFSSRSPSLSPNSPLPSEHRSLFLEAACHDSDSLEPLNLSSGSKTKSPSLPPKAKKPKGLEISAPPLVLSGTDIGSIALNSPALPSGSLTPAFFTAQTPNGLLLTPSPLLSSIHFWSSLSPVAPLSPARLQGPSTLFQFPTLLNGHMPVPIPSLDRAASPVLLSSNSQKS
# Outline: as §1
# FEV = biological target: T7, FEV (Homo sapiens, UniProt Q99581 1-238); details: protein: recombinant; tags: N-terminal GST; dsDNA, one strand shown
# T7 sequence: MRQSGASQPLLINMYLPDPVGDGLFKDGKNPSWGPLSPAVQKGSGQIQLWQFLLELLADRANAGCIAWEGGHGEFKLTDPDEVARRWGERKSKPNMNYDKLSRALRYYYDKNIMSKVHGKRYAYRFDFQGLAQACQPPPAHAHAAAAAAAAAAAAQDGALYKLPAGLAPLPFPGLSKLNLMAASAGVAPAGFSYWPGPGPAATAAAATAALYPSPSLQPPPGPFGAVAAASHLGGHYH
# Outline: as §1
# ETV5 = ETV5 (Homo sapiens, UniProt P41161 1-510); details: protein: recombinant; tags: N-terminal GST; dsDNA, one strand shown
# Outline: as §1
# HSF1 = HSF1 (Homo sapiens, UniProt Q00613 1-529); details: protein: recombinant; tags: N-terminal GST; chain copies: 3; dsDNA, one strand shown
# Outline: as §1
# SPIC = biological target: T8, SPIC (Homo sapiens, UniProt Q8N5J4 1-248); details: protein: recombinant; tags: N-terminal GST; dsDNA, one strand shown
# T8 sequence: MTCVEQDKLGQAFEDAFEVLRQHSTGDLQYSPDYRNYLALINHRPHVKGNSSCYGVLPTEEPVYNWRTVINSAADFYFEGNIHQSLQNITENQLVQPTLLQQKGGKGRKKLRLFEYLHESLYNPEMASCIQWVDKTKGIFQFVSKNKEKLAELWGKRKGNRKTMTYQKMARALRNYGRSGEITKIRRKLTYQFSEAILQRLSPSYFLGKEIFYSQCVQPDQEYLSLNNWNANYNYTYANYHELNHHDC
# Outline: as §1
# ELF4 = ELF4 (Homo sapiens, UniProt Q99607 1-663); details: protein: recombinant; tags: N-terminal GST; dsDNA, one strand shown
# Outline: as §1
# ELK4 = biological target: T9, ELK4 (Homo sapiens, UniProt P28324-2 1-405); details: protein: recombinant; tags: N-terminal GST; dsDNA, one strand shown
# T9 sequence: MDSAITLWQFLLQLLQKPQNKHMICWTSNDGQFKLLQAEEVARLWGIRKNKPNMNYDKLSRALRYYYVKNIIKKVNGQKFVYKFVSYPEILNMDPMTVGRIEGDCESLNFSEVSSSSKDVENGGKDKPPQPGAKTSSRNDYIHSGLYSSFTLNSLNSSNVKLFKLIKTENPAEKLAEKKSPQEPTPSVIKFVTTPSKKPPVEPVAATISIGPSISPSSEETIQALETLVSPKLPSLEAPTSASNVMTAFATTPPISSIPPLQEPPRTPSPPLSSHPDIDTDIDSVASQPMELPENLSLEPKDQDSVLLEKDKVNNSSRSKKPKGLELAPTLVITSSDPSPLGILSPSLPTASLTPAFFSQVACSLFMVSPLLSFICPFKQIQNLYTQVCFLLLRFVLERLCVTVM
# Outline: as §1
# ETV2 = biological target: T10, ETV2 (Homo sapiens, UniProt O00321 1-342); details: protein: recombinant; tags: N-terminal GST; dsDNA, one strand shown
# T10 sequence: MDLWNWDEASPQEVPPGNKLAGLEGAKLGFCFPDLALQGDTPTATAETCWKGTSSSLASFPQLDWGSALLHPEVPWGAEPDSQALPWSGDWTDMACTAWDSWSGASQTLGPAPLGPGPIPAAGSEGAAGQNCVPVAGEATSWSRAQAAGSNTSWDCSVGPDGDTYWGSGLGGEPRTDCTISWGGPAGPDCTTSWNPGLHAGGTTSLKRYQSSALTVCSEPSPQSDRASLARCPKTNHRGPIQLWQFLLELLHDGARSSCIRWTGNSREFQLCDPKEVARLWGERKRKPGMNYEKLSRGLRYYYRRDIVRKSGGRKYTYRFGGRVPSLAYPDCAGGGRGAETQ
# Outline: as §1
# ELF3 = biological target: T11, ELF3 (Homo sapiens, UniProt P78545 1-371); details: protein: recombinant; tags: N-terminal GST; dsDNA, one strand shown
# T11 sequence: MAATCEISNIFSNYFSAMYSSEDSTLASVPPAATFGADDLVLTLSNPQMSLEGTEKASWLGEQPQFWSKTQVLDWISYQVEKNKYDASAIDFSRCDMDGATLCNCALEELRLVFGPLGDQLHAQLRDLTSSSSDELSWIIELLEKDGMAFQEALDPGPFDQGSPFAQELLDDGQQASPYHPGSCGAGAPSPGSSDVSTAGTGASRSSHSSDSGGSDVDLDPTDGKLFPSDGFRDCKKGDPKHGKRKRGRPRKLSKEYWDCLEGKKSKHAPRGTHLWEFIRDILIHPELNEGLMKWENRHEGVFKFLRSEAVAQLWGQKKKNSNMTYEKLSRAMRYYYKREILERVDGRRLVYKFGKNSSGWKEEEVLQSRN
# Outline: as §1
# CRX = CRX (Homo sapiens, UniProt O43186 1-299); details: protein: recombinant; tags: N-terminal GST; dsDNA, one strand shown
# Outline: as §1
# ETV1 = ETV1 (Homo sapiens, UniProt P50549 1-477); details: protein: recombinant; tags: N-terminal GST; dsDNA, one strand shown
# Outline: as §1
# ELF4, sequence (Q99607 whole entry): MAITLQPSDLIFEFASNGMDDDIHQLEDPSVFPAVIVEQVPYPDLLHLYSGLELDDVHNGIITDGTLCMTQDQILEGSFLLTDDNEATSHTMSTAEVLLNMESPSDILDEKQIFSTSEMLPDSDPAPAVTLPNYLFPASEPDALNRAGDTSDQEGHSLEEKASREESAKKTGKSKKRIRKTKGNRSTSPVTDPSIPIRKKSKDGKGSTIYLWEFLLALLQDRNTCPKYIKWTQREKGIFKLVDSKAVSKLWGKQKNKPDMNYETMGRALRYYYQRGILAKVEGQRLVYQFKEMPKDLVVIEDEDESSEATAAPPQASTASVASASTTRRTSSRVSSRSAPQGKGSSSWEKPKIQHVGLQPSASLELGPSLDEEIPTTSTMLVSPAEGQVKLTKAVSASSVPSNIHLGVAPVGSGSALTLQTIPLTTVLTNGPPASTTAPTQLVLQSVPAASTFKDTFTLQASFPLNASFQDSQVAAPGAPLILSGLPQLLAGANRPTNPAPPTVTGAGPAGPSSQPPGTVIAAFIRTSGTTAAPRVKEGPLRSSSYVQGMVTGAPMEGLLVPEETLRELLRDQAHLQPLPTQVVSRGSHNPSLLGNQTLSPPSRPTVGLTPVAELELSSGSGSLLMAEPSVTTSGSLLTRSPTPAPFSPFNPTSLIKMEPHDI
# CRX, sequence (O43186 whole entry): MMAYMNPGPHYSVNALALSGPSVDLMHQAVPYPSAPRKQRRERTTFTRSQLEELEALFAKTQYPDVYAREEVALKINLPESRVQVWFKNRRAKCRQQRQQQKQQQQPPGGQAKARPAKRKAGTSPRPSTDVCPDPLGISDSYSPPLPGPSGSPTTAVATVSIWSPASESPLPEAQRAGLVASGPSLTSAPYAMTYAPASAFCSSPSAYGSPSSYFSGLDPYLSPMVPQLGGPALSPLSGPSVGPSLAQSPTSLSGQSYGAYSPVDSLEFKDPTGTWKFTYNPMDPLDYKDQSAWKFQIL
# SPIB, sequence (Q01892 whole entry): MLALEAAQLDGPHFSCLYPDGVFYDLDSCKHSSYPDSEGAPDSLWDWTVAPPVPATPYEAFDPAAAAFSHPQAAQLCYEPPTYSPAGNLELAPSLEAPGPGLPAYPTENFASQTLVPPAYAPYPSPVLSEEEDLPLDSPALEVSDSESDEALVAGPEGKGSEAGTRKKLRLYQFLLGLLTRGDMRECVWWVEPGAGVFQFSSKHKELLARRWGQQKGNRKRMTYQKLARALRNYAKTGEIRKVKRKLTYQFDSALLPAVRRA
# ETV1, sequence (P50549 whole entry): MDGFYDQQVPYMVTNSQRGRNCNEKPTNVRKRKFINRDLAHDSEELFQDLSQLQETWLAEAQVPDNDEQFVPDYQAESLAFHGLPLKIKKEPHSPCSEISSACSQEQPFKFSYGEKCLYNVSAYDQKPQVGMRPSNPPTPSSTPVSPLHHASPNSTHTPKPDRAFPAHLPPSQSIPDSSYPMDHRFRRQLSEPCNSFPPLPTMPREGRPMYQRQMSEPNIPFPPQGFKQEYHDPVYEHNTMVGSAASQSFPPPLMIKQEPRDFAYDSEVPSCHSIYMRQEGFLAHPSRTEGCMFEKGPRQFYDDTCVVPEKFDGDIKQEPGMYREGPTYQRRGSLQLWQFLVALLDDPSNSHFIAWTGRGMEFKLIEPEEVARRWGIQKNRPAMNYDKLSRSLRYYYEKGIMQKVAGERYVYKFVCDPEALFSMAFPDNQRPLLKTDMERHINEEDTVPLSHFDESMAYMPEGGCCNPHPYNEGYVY
# ETV5, sequence (P41161 whole entry): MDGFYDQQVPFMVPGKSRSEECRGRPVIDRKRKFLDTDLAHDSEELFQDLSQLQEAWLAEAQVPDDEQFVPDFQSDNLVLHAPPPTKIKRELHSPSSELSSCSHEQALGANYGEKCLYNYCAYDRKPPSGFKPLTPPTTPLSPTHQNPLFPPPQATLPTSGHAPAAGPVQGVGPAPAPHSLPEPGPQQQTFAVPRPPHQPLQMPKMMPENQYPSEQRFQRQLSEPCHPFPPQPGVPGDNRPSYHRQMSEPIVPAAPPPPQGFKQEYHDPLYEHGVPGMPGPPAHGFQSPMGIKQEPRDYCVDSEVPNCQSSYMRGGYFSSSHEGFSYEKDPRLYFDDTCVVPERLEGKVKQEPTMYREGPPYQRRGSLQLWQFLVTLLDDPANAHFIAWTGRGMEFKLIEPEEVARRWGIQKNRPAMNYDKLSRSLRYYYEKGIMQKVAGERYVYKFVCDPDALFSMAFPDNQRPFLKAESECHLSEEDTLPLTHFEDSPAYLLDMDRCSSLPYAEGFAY
# ELF1, sequence (P32519 whole entry): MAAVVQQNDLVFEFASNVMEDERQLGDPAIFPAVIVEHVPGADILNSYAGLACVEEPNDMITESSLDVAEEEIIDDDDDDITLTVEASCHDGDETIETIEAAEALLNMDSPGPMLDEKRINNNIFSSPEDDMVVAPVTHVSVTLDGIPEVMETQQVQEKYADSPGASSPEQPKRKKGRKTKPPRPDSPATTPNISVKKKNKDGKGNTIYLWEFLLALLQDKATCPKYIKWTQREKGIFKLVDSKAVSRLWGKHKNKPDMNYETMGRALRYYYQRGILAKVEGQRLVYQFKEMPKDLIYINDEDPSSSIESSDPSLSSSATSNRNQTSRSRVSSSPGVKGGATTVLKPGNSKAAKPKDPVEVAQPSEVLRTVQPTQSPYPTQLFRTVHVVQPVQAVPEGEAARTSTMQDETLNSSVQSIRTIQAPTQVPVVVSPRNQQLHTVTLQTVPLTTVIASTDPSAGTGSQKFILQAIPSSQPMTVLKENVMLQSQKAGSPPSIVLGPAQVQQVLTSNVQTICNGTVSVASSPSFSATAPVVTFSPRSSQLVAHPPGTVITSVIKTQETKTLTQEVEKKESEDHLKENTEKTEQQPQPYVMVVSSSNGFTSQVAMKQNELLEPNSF
# HSF1, sequence (Q00613 whole entry): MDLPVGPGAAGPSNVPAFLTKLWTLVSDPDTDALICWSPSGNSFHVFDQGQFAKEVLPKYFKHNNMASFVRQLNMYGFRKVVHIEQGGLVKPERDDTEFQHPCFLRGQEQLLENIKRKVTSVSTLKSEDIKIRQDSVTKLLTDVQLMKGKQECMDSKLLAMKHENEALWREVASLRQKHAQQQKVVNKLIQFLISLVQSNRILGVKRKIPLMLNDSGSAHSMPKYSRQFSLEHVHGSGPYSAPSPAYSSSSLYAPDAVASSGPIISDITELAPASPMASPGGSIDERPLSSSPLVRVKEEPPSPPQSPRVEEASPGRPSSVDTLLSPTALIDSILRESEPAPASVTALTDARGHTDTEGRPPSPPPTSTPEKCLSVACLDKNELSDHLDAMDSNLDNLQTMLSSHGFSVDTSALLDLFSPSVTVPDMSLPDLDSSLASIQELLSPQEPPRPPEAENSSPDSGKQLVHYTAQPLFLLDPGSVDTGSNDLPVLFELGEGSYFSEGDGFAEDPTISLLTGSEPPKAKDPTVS
sequence,measurement,setting,value
CTAATG,binding signal,FLI1,"1.34 fold enrichment (6-mer frequency, TF over GST control)"
same,binding signal,ELK1,"1.22 fold enrichment (6-mer frequency, TF over GST control)"
same,binding signal,GABPA,"1.26 fold enrichment (6-mer frequency, TF over GST control)"
same,binding signal,ERG,"1.18 fold enrichment (6-mer frequency, TF over GST control)"
same,binding signal,ELF1,"1.23 fold enrichment (6-mer frequency, TF over GST control)"
same,binding signal,EHF,"1.28 fold enrichment (6-mer frequency, TF over GST control)"
same,binding signal,SPI1,"1.26 fold enrichment (6-mer frequency, TF over GST control)"
same,binding signal,SPIB,"1.26 fold enrichment (6-mer frequency, TF over GST control)"
same,binding signal,ELK3,"1.46 fold enrichment (6-mer frequency, TF over GST control)"
same,binding signal,FEV,"1.16 fold enrichment (6-mer frequency, TF over GST control)"
same,binding signal,ETV5,"1.25 fold enrichment (6-mer frequency, TF over GST control)"
same,binding signal,HSF1,"1.31 fold enrichment (6-mer frequency, TF over GST control)"
same,binding signal,SPIC,"1.35 fold enrichment (6-mer frequency, TF over GST control)"
same,binding signal,ELF4,"1.36 fold enrichment (6-mer frequency, TF over GST control)"
same,binding signal,ELK4,"1.34 fold enrichment (6-mer frequency, TF over GST control)"
same,binding signal,ETV2,"1.12 fold enrichment (6-mer frequency, TF over GST control)"
same,binding signal,ELF3,"1.27 fold enrichment (6-mer frequency, TF over GST control)"
same,binding signal,CRX,"1.6 fold enrichment (6-mer frequency, TF over GST control)"
same,binding signal,ETV1,"1.29 fold enrichment (6-mer frequency, TF over GST control)"
